In PubChem BioAssay AID2685 (National Center for Advancing Translational Sciences (NCATS), 2010):
About 2,100 (0.66%) of roughly 320,000 compounds were called active. Roughly 53% stayed inconclusive and do not appear here. This is one part of a sample in which actives are shown more often than they occur. Calls follow the shape of the dose curve; as a rule, active = well fitted inhibition curve with a large enough effect in the signal ratio, with a control signal flat (not every such curve was filed as active); inconclusive = small, poorly fitted or top-dose-only effect, or effect the other way, or a change in a side signal; inactive = flat fitted curve, though single readings scatter; the % refers to the signal ratio.

experiment: qHTS Assay for Lipid Storage Modulators in Drosophila S3 Cells; settings: BODIPY lipid droplet fluorescence, 18-24 h, cells fed with added oleic acid; cell number change: measured here: cell count max response; series mostly up to 46.1 µM;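 as to cell number change: cells counted by Cell Tracker Red CMTPX staining in the red channel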; as to lipid storage change, negative = inhibition: % is scaled to controls: 0 for no effect and ±100 for the full control effect
Method in brief: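 Drosophila S3 cells loaded with oleic acid (400 uM, as added) and compounds at several concentrations; lipid droplets imaged by 488-nm laser-scanning cytometry, 500–530 nm intensity and object ratio to cell channel. Percent activity normalized to 20 uM Triacsin C.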
Potency is read from the fitted curve at half-maximal effect.

| Structure (SMILES) | Potency | cell number change | lipid storage change, negative = inhibition |
| --- | --- | --- | --- |
| Cc1cnc(-c2nnc(N(C)C(=O)C3CCOC3)s2)cn1 (stereo unspecified) | 23.1 µM (active) | -7.84% | – |
| COc1ccccc1N1CCN(CC(=O)Nc2ccnn2C2CCCC2)CC1 | inactive | 1.72% | – |
| Cc1nc2cc(NC(=O)C3COc4ccccc4O3)ccc2s1 (stereo unspecified) | inactive | 3.18% | – |
| Cc1cc(C)c2c(CN3CC(C)OC(C)C3)cc(=O)oc2c1C (stereo unspecified) | inactive | -15.5% | – |
| COc1ccc(CC(=O)OCC(=O)N2CCCc3ccccc32)cc1 | inactive | -4.06% | – |
| COc1cc(NS(=O)(=O)c2ccc(N/C=C\C(=O)c3ccc(F)cc3)cc2)nc(OC)n1 | inactive | 2.61% | – |
| COc1ccc(NS(=O)(=O)c2ccc(C)c(C(=O)O)c2)cc1 | 25.9 µM (active) | -20.6% | – |
| Cc1ccc(C2NC(c3ccc(C)cc3)C([N+](=O)[O-])C(C)(C)C2[N+](=O)[O-])cc1 (stereo unspecified) | inactive | -8.86% | – |
| CC(=O)COc1nc2c(c(-c3ccco3)c1C#N)CCc1ccccc1-2 | inactive | 7.55% | – |
| COc1ccc(C(C)=O)cc1COc1ccc(F)cc1 | – | -1.38% | 21.6% [at 9.22 µM] (inactive) |
| CCS(=O)(=O)N1CCN(S(=O)(=O)c2ccc3ccccc3c2)CC1 | inactive | 16.6% | – |
| Cc1cc(C)cc(C(=O)N2CCN=C2SCc2ccc([N+](=O)[O-])cc2)c1 | 16.4 µM (active) | 28.4% | – |
| Nc1ccc(C(=O)Nc2cccc(NC(=O)c3ccc(N)cc3)c2)cc1 | inactive | -20.4% | – |
| CC(Cl)C(=O)Nc1cc(C(F)(F)F)ccc1N1CCOCC1 (stereo unspecified) | inactive | -4.52% | – |
| O=C(Nc1c2c(nn1-c1ccccc1)CS(=O)C2)c1ccc2c(c1)OCO2 (stereo unspecified) | inactive | 12.2% | – |
| COc1ccc(CC(=O)Nc2cccc3c2CCCC3)cc1 | inactive | -12.6% | – |
| O=C(CCc1nnc(COc2ccccc2)o1)NCc1ccccc1 | inactive | -8.23% | – |
| CCN1c2ccc(S(=O)(=O)N3CCOCC3)cc2N(Cc2ccc(OC)cc2)C1C (stereo unspecified) | inactive | 13.6% | – |
| CCOC(=O)[C@@H]1[C@H]2COc3ccccc3[C@@H]2N2C(=O)N(c3ccc(F)cc3)C(=O)[C@@]12C | inactive | -1.5% | – |

| Structure (SMILES) | Potency | cell number change | lipid storage change, negative = inhibition |
| --- | --- | --- | --- |
| O=C(O)C1CC=CCC1C(=O)NCCc1ccccc1 (stereo unspecified) | 23.1 µM (active) | 3.33% | – |
| CCN(c1ccc(NC(=O)COC(=O)c2ccc(C)c(S(=O)(=O)N3CCOCC3)c2)cc1)C(C)C | 23.1 µM (active) | -6.95% | – |
| O=C(CSc1nncs1)Nc1ccc(N2CCCCC2)cc1 | inactive | -24% | – |
| CCCn1c(-c2cc(OC)c(OC)c(OC)c2)nc2c1c(=O)[nH]c(=O)n2Cc1ccccc1 | 0.651 µM (active) | – | – |
| O=C(COC(=O)CC1CCCC1)Nc1ccc(Cl)cn1 | inactive | 2.11% | – |
| COC(CNC(=O)c1ccc(N2CCc3ccccc32)c([N+](=O)[O-])c1)OC | 20.6 µM (active) | -26.9% | – |
| CC(C)CCNC(=O)c1cc([N+](=O)[O-])ccc1N1CCOCC1 | inactive | -14% | – |
| COc1ccc(OC)c(CNC(=O)C2CCC(=O)N(CCCN3CCCC3=O)C2)c1 (stereo unspecified) | inactive | 15.9% | – |
| CN(CC(=O)Nc1ccc(Cl)cc1)C(=O)c1cc(-c2cccs2)nn1-c1ccccc1 | inactive | 15.7% | – |
| Cn1nc(-c2ccc(C(=O)NCCO)cc2)c2ccccc2c1=O | inactive | -4.78% | – |
| N#CC1(NC(=O)COc2ccccc2[N+](=O)[O-])CCCCC1 | inactive | – | – |
| COc1ccc(CN2C(=O)c3cccnc3C2=O)cc1S(=O)(=O)N(C)c1ccc(C)cc1 | inactive | 8.02% | – |
| COc1ccccc1CNC(=O)CCS(=O)(=O)c1ccc2c(c1)CC(C)N2C(=O)C1CC1 (stereo unspecified) | inactive | -19.6% | – |
| CCn1cnc2c(Nc3cc(F)cc(F)c3)nc(C#N)nc21 | 0.651 µM (active) | -24.3% | – |
| O=C(NC1CCN(S(=O)(=O)c2ccc(Cl)c(F)c2)CC1)c1cccnc1 | inactive | -17.9% | – |
| CCC(C)Nc1cc(C)c(C#N)c2nc3ccccc3n12 (stereo unspecified) | inactive | 5.52% | – |
| CCN(CC)CCCNc1oc(-c2ccc(OC)c(OC)c2)nc1C#N | inactive | 24.5% | – |
| COCc1ccc(C(=O)N(C)C2CCCN(Cc3ccccc3F)C2)o1 (stereo unspecified) | inactive | -1.36% | – |
| Cn1nnnc1SCC(=O)Nc1ccc(Cl)c(S(=O)(=O)N2CCOCC2)c1 | inactive | 21.3% | – |

| Structure (SMILES) | Potency | cell number change | lipid storage change, negative = inhibition |
| --- | --- | --- | --- |
| Cc1ccccc1-n1ncc2c1CC(C)(C)CC2NC(=O)c1snnc1C (stereo unspecified) | inactive | 7.34% | – |
| Cc1cc(Nc2ccc(Br)cc2)nc(-c2ccccc2O)n1 | 1.16 µM (active) | 5.51% | – |
| CS(=O)(=O)c1ccc(C(=O)NCc2ccc(F)cc2)cc1 | inactive | 23% | – |
| O=C(Nc1ccccc1)Nc1nnc(Cc2ccc(F)cc2)s1 | 0.103 µM (active) | 14% | – |
| CCOc1cccc(/C(O)=C2/C(=O)C(=O)N(CCOC)C2c2ccco2)c1 (stereo unspecified) | inactive | 3.12% | – |
| O=C(c1ccc2c(c1)OCO2)C1CCCN(Cc2cc(F)ccc2-n2cccn2)C1 (stereo unspecified) | inactive | 10% | – |
| Cc1ccc2c(c1)N(S(=O)(=O)c1ccc3c(c1)NC(=O)CC(=O)N3)CCO2 | inactive | 15% | – |
| CCn1c(C)nnc1SCC(=O)NC1CCCCCC1 | inactive | -4.99% | – |
| C=CCNC(=O)c1ccc(N(Cc2ccccc2)S(C)(=O)=O)cc1 | inactive | -6.36% | – |
| CN(C)S(=O)(=O)N1CCN(C(=O)c2ccccc2Cl)CC1 | inactive | – | – |
| CCN(C(=O)c1cc2c(=O)n3cccc(C)c3nc2n1CCCOC)C1CCCCC1 | 23.1 µM (active) | 8.25% | – |
| COC(=O)c1cccc(NC(=O)CN2CCN(c3ccc(OC)cc3)CC2)c1 | inactive | 6.81% | – |
| Cc1nc(C)c(C(=O)OCC(=O)NCCc2ccc(S(N)(=O)=O)cc2)s1 | inactive | 5.35% | – |
| CC(=O)c1ccc(CC2SC(N)=NC2=O)cc1 (stereo unspecified) | inactive | -4.99% | – |
| COc1ccc(NC(=O)C2C3C=CC4(O3)C2C(=O)N(CCCN2CCCCC2)C4C(=O)NC2CCCC(C)C2C)cc1 (stereo unspecified) | inactive | 20.6% | – |
| CCN(CC)S(=O)(=O)c1ccc2oc(C(=O)NC3CC3)c(C)c2c1 | inactive | -10.9% | – |
| COc1cc(CN2CCc3ccc(NC(=O)CCc4ccccc4OC)cc3C2)ccc1O | inactive | -9.87% | – |
| Cc1ccc(N(C(=O)CCCC(=O)Nc2ccccn2)C(C(=O)NC2CCCC2)c2ccc(O)cc2)cc1C (stereo unspecified) | inactive | -6.35% | – |
| CC(=O)c1cccc(NCC(=O)Nc2cccc(S(=O)(=O)N3CCCCC3)c2)c1 | inactive | 13.3% | – |
